About 83,000 compounds went through this panel and 20% of them were active in at least one assay; those are over-represented in the sample as a whole.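 Activity criterion: percent growth below 10, measured after cells in 96-well plates were exposed to a single compound concentration for 48 hours.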 Active and inactive are the calls of the source.
What follows are molecules tested on T-47D breast (assay: NCI-60 one-dose screen, 48 h (100 = growth as untreated, 0 = no growth, -100 = all killed)). Details: 10 µM.
Procedure: Growth inhibition of the T-47D human tumor cell line is measured as a screen for anti-cancer activity. Cells are grown in 96 well plates and exposed to the test compound for 48 hours. Compounds are tested at a single concentration, which is 10^-5 M for most compounds. The reported endpoint is percent growth (GI% or GIPRCNT), where numbers from 0 - 100% represent growth inhibition, and numbers from -100% - 0 represent cell death. For example, a value of 40 represents 60% growth inhibition. A value of 0 means no net growth occurred over the course of the experiment. A value of -40 indicates 40% of cells at the beginning of the experiment died by the end of the experiment. A value of -100 means all cells are dead at the end of the experiment.
NCI-60 Human Tumor Cell Lines Screen was performed using the standard one-dose NCI protocol, which is described in more detail at https://dtp.cancer.gov/discovery_development/nci-60/default.htm.
Compounds with GIPRCNT values below 10 were considered active. Activity score was based on GIPRCNT using the following formula: […]
Score is 0 for GIPRCNT values of 100 or above, 50 for GIPRCNT values of 0, and 100 for GIPRCNT values of -100.
In the case of `COc1cccc(C(=O)Nc2ccc(CN3CCc4nc5cc(OC)c(OC)cc5cc43)cc2)c1`, the growth is reported as 32.4% (inactive). In the case of `CCCCCCCCCCCC[n+]1ccc(C(N)=O)cc1`, the growth is reported as 38.8% (inactive). With `CC/C(=C(/c1ccc(OCCN(C)C)cc1)c1ccc(OC(=O)CCCCCCCCC(=O)c2c(C)[nH]c(/C=C3\N=C(c4ccc[nH]4)C=C3OC)c2C)cc1)c1ccccc1` the growth was 48.3% (inactive). In the case of `COc1cc(NC(=O)CCSc2nc3ccc(Cl)cc3c(=O)n2Cc2ccccc2)cc(OC)c1OC`, the growth is reported as 64.2% (inactive). `O=C(CCCCC[P+](c1ccccc1)(c1ccccc1)c1ccccc1)NC(COC(=O)C(Cl)Cl)(COC(=O)C(Cl)Cl)COC(=O)C(Cl)Cl` was tested, and the growth was 90.8% (inactive). For `Nc1c(C(=O)Nc2ccccc2)sc2nc3c(cc12)CCCC3`, the growth was 47.3% (inactive). In the case of `O=C(Nc1cccc(-n2cc(-c3ccncc3)c(-c3ccc(O)c(Cl)c3)n2)c1)c1cc(C(F)(F)F)cc(C(F)(F)F)c1`, the growth is reported as 25.6% (inactive). `NC(=O)CC1(c2ccccc2)CCCCC1` was tested, and the growth was 97.5% (inactive). With `Cc1[nH]nc2c1C(c1cnn(C)c1)C(C#N)=C(N)O2` (stereo not given) the growth was 96.4% (inactive). For `CCc1ccc2c(c1)N(CCO)C1=C(C(=O)OC1)C2c1cc(OC)c(OC)c(OC)c1` (stereo not given), the growth was 59.7% (inactive). For `ClCCOCCn1cnc2c(Cl)nc(Cl)nc21`, the growth was 80.9% (inactive). With `Cc1cs/c(=N\NC(=O)c2cc(-c3cc4ccccc4o3)nn2-c2ccccc2)n1-c1ccccc1` the growth was 69.6% (inactive). With `O=[N+]([O-])c1cccc(-c2ncc(-c3ccc(Cl)cc3Cl)[nH]2)c1` the growth was 79% (inactive). For `O=C(O)CN1C(=O)c2cccc3cccc(c23)C1=O`, the growth was 90.1% (inactive). In the case of `CCCCCCCCCCCCC1C/C=C\CCCC(=O)O1` (stereo not given), the growth is reported as 91.2% (inactive). With `ClCC#CCSc1ncnc2c1ncn2CC#CCCl` the growth was -23.1% (active). In the case of `CCCCCCNC(=O)Oc1ccc(/C(=C(/CC)Cc2ccccc2)c2ccc(OCCN3CCCCC3)cc2)cc1`, the growth is reported as 51.3% (inactive). `O=C(N/N=C/c1ccccc1)C(Oc1ccccc1)c1ccccc1` (stereo not given) was tested, and the growth was 94.4% (inactive). `Cn1c(N)c(N=Nc2ccc(S(=O)(=O)Nc3nccs3)cc2)c(=O)n(C)c1=O` was tested, and the growth was -10.2% (active). In the case of `CCN(CC)CCCOCCCNc1cc(OC)cc2cccnc12`, the growth is reported as 33.9% (inactive). `COc1ccc(NC2=NC(C)(CO)CS2)cc1` (stereo not given) was tested, and the growth was 101% (inactive). In the case of `COc1ccc(Nc2ccnc(NCCNc3ccnc4cc(Cl)ccc34)n2)cc1`, the growth is reported as 34.9% (inactive). For `CCOC(=O)C1(CC(C)C)CCOC1=O` (stereo not given), the growth was 99% (inactive). With `CCOC(=O)c1ccoc1` the growth was 94.3% (inactive). For `COc1ccc(/C=C/C(=O)Nc2ccc(-c3nc4ccc(OC)cc4s3)cc2)cc1`, the growth was 101% (inactive). For `CO/N=C(/C(=O)NC1C(=O)N2C(C(=O)O)=C(COC(N)=O)CSC12)c1ccco1` (stereo not given), the growth was 101% (inactive). In the case of `O=C1N=NC2=C1c1c3ccccc3c(O)n1CC2`, the growth is reported as 103% (inactive). For `C[C@@H]1C=C2C(=O)O[C@@H]3CC[C@H](C1)[C@]23O`, the growth was 26.3% (inactive). `CC[C@H]1CCC/C=C/[C@@H]2C[C@H](O)C[C@H]2[C@H](O)/C=C/C(=O)O1` was tested, and the growth was -81.1% (active). In the case of `Cc1cc(N(CCCNc2ccnc3cc(Cl)ccc23)Cc2ccc3c(c2)OCO3)nc(N2CCCCC2)n1`, the growth is reported as -37.3% (active). `Cc1cc(=O)[nH]c(N/N=C/c2ccccc2O)n1` was tested, and the growth was 48.7% (inactive). With `CCCCOc1ccc(NC(=O)Nc2nnc(C)s2)cc1` the growth was 77.9% (inactive). `COc1ccc2c(c1)nc(N)c1c3cccnc3cn21` was tested, and the growth was 62.6% (inactive). In the case of `CN(C)C(=S)N/N=C\C=N/NC(=S)N(C)C`, the growth is reported as 15% (inactive). In the case of `Clc1ccccc1N=Cc1ccc2c(c1)OCO2`, the growth is reported as 109% (inactive). In the case of `COc1ccc(/C=C2/CN(C(=O)c3ccc(C)cc3)C/C(=C\c3ccc(OC)cc3)C2=O)cc1`, the growth is reported as 69.3% (inactive). `O=C1OCC2=C1C(c1cccc(Br)c1)c1cc3c(cc1N2CCO)CCC3` (stereo not given) was tested, and the growth was 71.5% (inactive). `COC(=O)c1c(-c2ccccc2)csc1NC(=O)c1c(-c2ccccc2)noc1C` was tested, and the growth was 71.8% (inactive). With `N=C1c2nc3n(c2C(=O)c2nc4n(c21)CCCC4)CCCC3` the growth was 71.9% (inactive). In the case of `COc1ccc(-c2cc(-c3ccc(N(C)C)cc3)c(C#N)c(N3CCCC3)n2)cc1`, the growth is reported as 67% (inactive).
